The record followed here is the antibiotic and cytotoxicity screens of Wong et al. (2023).

The structures appear in SMILES notation. Screen size: about 39,000 compounds; about 3,300 (8.5%) were called active. This excerpt belongs to a sample that is enriched for actives.

The experiment relates to HepG2. Put plainly: cytotoxicity call (relative viability < 0.9). To be noted: 10 µM.
For `COc1ccccc1[C@@H](NC(=O)C1CCN(CCn2cnc3c2c(=O)n(C)c(=O)n3C)CC1)c1ccccn1`, the cytotoxicity call is “inactive”.

As to `O=C(O)c1cccnc1`, the cytotoxicity call was “inactive”. The entry for `C[C@@H]1CN([C@@H](C)CO)C(=O)c2cc(NC(=O)C3CC3)ccc2O[C@@H]1CN(C)S(=O)(=O)c1cccs1` is “inactive”. Turning to `COc1ccc(C(=O)c2ccccc2O)c(O)c1`, the cytotoxicity call was “inactive”.

Turning to `COc1ccc(S(=O)(=O)Nc2ccc3c(c2)C(=O)N([C@@H](C)CO)C[C@@H](C)[C@@H](CN(C)C(=O)Nc2ccc(C(F)(F)F)cc2)OCCCC[C@@H](C)O3)cc1`, the cytotoxicity call is “active”. The entry for `C[C@@H]1CN([C@@H](C)CN=[N+]=[N-])C(=O)c2cc(NC(=O)Nc3ccccc3)ccc2O[C@@H](C)CCCCO[C@H]1CN(C)S(=O)(=O)c1ccc(F)cc1` is “active”.

Consider `C[C@@H]1CN([C@@H](C)CO)C(=O)c2cccc(NS(=O)(=O)c3ccc(Cl)cc3)c2O[C@H]1CN(C)Cc1ccc(Oc2ccccc2)cc1`, for which the cytotoxicity call is “inactive”. On to `COc1cc(/C=C/C(=O)N(C)CCN(C)C(=O)/C=C/c2cc(OC)c(OC)c(OC)c2)cc(OC)c1OC`, for which the cytotoxicity call was “inactive”. In the case of `CN(CC(=O)NC1CCCC1)S(=O)(=O)c1ccc2c(c1)c(=O)n(C)c(=O)n2C`, the cytotoxicity call was “inactive”.

Take `O=C(C[C@@H]1C[C@H]2c3cc(NS(=O)(=O)c4ccc(F)cc4)ccc3O[C@H]2[C@@H](CO)O1)NCc1ccccc1F`: the cytotoxicity call was “inactive”. As to `Cc1noc(C)c1S(=O)(=O)Nc1cccc2c1O[C@H](CN(C)C(=O)NC1CCCCC1)[C@H](C)CN([C@@H](C)CO)C2=O`, the cytotoxicity call is “inactive”. Next, `C[C@@H]1CCCCO[C@@H](CN(C)S(=O)(=O)c2ccc(Cl)cc2)[C@@H](C)CN([C@H](C)CO)C(=O)c2cc(NC(=O)Nc3ccc4c(c3)OCO4)ccc2O1`: “inactive”; `C[C@H](CO)N1C[C@H](C)[C@H](CN(C)Cc2ccc(C(=O)Nc3ccccc3N)cc2)Oc2ccc(NC(=O)Cc3cn(C)c4ccccc34)cc2CC1=O`: “active”; `COC(=O)[C@H](Cc1ccccc1)N1C[C@](C)(OC(C)C)O[C@@H](CCn2cc(COc3ccccc3/C=C(C)/C=C/C(=O)NO)nn2)[C@@H]1/C=C/C1CC1`: “inactive”. The entry for `O=C(C[C@@H]1CC[C@H](NC(=O)CN2CCOCC2)[C@H](CO)O1)NCCc1ccncc1` is “inactive”. Consider `C[C@@H]1CN([C@H](C)CO)C(=O)c2cccc(NC(=O)C3CCCCC3)c2O[C@H]1CN(C)C(=O)Nc1ccc(C(F)(F)F)cc1`, for which the cytotoxicity call is “inactive”. On to `C[C@@H]1CN([C@H](C)CO)S(=O)(=O)c2ccc(C#CCN(C)C)cc2O[C@H]1CN(C)S(=O)(=O)c1cccc(F)c1`, for which the cytotoxicity call is “inactive”. Next, `C[C@H]1CN([C@@H](C)CO)C(=O)Cc2cc(NS(=O)(=O)c3cccs3)ccc2O[C@H]1CN(C)S(=O)(=O)c1ccccc1`: “inactive”; `Cc1noc(C)c1S(=O)(=O)Nc1ccc2c(c1)C(=O)N([C@H](C)CO)C[C@H](C)[C@@H](CN(C)C(=O)NC1CCCCC1)O2`: “inactive”; `Cc1ccc(S(=O)(=O)Nc2ccc3c(c2)CC(=O)N([C@@H](C)CO)C[C@@H](C)[C@@H](CN(C)S(=O)(=O)c2c(C)noc2C)O3)cc1`: “inactive”.

Regarding `COc1ccc(NC(=O)Nc2ccc3c(c2)C(=O)N([C@H](C)CO)C[C@H](C)[C@H](CN(C)S(=O)(=O)c2ccc(OC)cc2)OCCCC[C@@H](C)O3)cc1`, the cytotoxicity call is “inactive”. As to `C[C@H]1CN([C@@H](C)CO)C(=O)Cc2cc(NC(=O)Nc3ccc4c(c3)OCO4)ccc2O[C@H]1CN(C)C(=O)Nc1ccc(C(F)(F)F)cc1`, the cytotoxicity call was “active”. Take `CN1CCN(C(=O)C[C@@H]2C=C[C@@H](NC(=O)Nc3ccccc3F)[C@@H](CO)O2)CC1`: the cytotoxicity call is “inactive”. The entry for `Cc1ccc(S(=O)(=O)Nc2ccc3c(c2)CC(=O)N([C@H](C)CO)C[C@@H](C)[C@@H](CN(C)Cc2ccc(Oc4ccccc4)cc2)O3)cc1` is “active”; for `CCCN1C[C@@H](C)[C@H](OC)CN(C)C(=O)c2cc(NS(=O)(=O)c3cn(C)cn3)ccc2OC[C@@H]1C` it is “inactive”; for `C[C@@H]1O[C@@H](OC[C@H]2O[C@@H](OCCc3ccccc3)[C@H](O)[C@@H](O)[C@@H]2O)[C@H](O)[C@H](O)[C@H]1O` it is “inactive”. Regarding `C[C@@H]1CN([C@H](C)CO)C(=O)c2cc(NC(=O)Nc3ccc(C(F)(F)F)cc3)ccc2O[C@H]1CN(C)Cc1ccc(Oc2ccccc2)cc1`, the cytotoxicity call was “inactive”. As to `C[C@@H]1CN([C@H](C)CO)S(=O)(=O)c2ccc(C#Cc3cccc(F)c3)cc2O[C@@H]1CN(C)S(=O)(=O)c1cn(C)cn1`, the cytotoxicity call was “inactive”. Next, `C[C@H]1CN([C@@H](C)CO)S(=O)(=O)c2ccc(-c3cncnc3)cc2O[C@H]1CN(C)C(=O)NC1CCCC1`: “inactive”. The entry for `CN1CCC[C@H]1CCO` is “inactive”. For `COc1ccc(NC(=O)Nc2ccc3c(c2)CC(=O)N([C@H](C)CO)C[C@H](C)[C@H](CN(C)Cc2ccc(Oc4ccccc4)cc2)O3)cc1`, the cytotoxicity call is “active”.

As for `C[C@H]1CN([C@@H](C)CO)C(=O)c2cccc(NC(=O)c3ccncc3)c2O[C@H]1CN(C)S(=O)(=O)c1cn(C)cn1`, the cytotoxicity call was “inactive”. The entry for `Cc1ccc(S(=O)(=O)N(C)C[C@@H]2Oc3ccc(NC(=O)CCN4CCOCC4)cc3CC(=O)N([C@H](C)CO)C[C@@H]2C)cc1` is “inactive”; for `COc1ccc([Si](C)(C)[C@@H]2[C@@H](CCn3cc([C@H](O)c4ccccc4)nn3)O[C@]3(C(=O)N(C)c4c(Br)cc(C)cc43)[C@H]2C)cc1` it is “inactive”. The entry for `C[C@H]1CN([C@@H](C)CO)C(=O)c2cc(NC(=O)Nc3ccccc3)ccc2O[C@H]1CN(C)Cc1ccc(Oc2ccccc2)cc1` is “inactive”. In the case of `Cc1noc(C)c1NC(=O)Nc1ccc2c(c1)CC(=O)N([C@@H](C)CO)C[C@@H](C)[C@@H](CN(C)Cc1ccc(-c3ccccc3)cc1)O2`, the cytotoxicity call was “active”.

On to `C[C@@H]1CN([C@H](C)CO)C(=O)c2cc(NC(=O)Cc3cn(C)c4ccccc34)ccc2O[C@H]1CN(C)Cc1ccc(-c2ccccc2)cc1`, for which the cytotoxicity call is “inactive”.

As for `C[C@@H]1CN([C@@H](C)CO)C(=O)c2cc(NC(=O)CCN3CCOCC3)ccc2O[C@H]1CN(C)Cc1ccc2c(c1)OCO2`, the cytotoxicity call was “inactive”. As to `C[C@@H]1CN([C@H](C)CO)C(=O)c2cc(NC(=O)Nc3cccc4ccccc34)ccc2O[C@@H](C)CCCCO[C@@H]1CN(C)Cc1ccc(C(=O)O)cc1`, the cytotoxicity call was “inactive”. On to `C[C@@H]1CCCCO[C@H](CN(C)Cc2ccc(C(F)(F)F)cc2)[C@@H](C)CN([C@H](C)CO)C(=O)c2cc(NC(=O)C3CCCCC3)ccc2O1`, for which the cytotoxicity call is “active”. Next, `C[C@H]1CN([C@@H](C)CO)C(=O)Cc2cc(NC(=O)Nc3ccc4c(c3)OCO4)ccc2O[C@H]1CN(C)Cc1ccc(-c2ccccc2)cc1`: “inactive”. `CC(C)N1C[C@H](C)[C@@H](CN(C)Cc2cccc(Cl)c2)Oc2c(NC(=O)c3ccncc3)cccc2C1=O`: the cytotoxicity call is “inactive”.

In the case of `C[C@@H]1CCCCO[C@@H](CN(C)Cc2ccc(C(F)(F)F)cc2)[C@H](C)CN([C@H](C)CO)C(=O)c2cc(N(C)C)ccc2O1`, the cytotoxicity call is “inactive”.

As to `COc1ccc([Si](C)(C)[C@H]2[C@H](CCO)O[C@@]3(C(=O)N(Cc4ccccc4)c4ccc(N(C=O)c5ccccc5)cc43)[C@@H]2C)cc1`, the cytotoxicity call was “active”. As for `Cc1ccc(-c2ccc3c(c2)O[C@@H](CN(C)C(=O)Nc2ccc(C(F)(F)F)cc2)[C@@H](C)CN([C@@H](C)CO)S3(=O)=O)cc1`, the cytotoxicity call was “inactive”. The entry for `COc1ccc(S(=O)(=O)Nc2ccc3c(c2)C(=O)N([C@H](C)CO)C[C@H](C)[C@H](CN(C)S(=O)(=O)c2ccc(F)cc2)O3)cc1` is “inactive”; for `C[C@H](CO)N1C[C@H](C)[C@@H](CN(C)C(=O)c2ccccc2)OCCCC[C@H](C)Oc2ccc(NS(=O)(=O)c3cccs3)cc2C1=O` it is “inactive”; for `CC(=O)N[C@@H]1[C@@H](O)[C@H](O)[C@H](CO)O[C@@H]1O` it is “inactive”. Next, `Cc1ncc(CO)c(CO)c1O`: “inactive”; `Cc1c(C)n2c3c(=O)[nH]c(=O)n(C)c3nc2n1C`: “inactive”; `C[C@@H]1CCCCO[C@@H](CN(C)S(=O)(=O)c2cccs2)[C@H](C)CN([C@H](C)CO)C(=O)c2cc(NC(=O)c3ccccc3)ccc2O1`: “active”. In the case of `C[C@@H]1CN([C@@H](C)CO)C(=O)c2cc(NC(=O)Nc3ccccc3)ccc2O[C@@H](C)CCCCO[C@@H]1CN(C)Cc1ccc(C(F)(F)F)cc1`, the cytotoxicity call is “active”. In the case of `NNc1ccc2c(N)[nH]nc2c1`, the cytotoxicity call is “inactive”. Turning to `C[C@@H]1CCCCO[C@@H](CN(C)C(=O)Cc2ccccc2)[C@@H](C)CN([C@@H](C)CO)C(=O)c2cc(NC(=O)NC3CCCCC3)ccc2O1`, the cytotoxicity call is “inactive”.

For `C[C@@H]1CCCCO[C@@H](CN(C)Cc2ccc(Cl)c(Cl)c2)[C@H](C)CN([C@H](C)CO)C(=O)c2cc(NS(=O)(=O)c3ccc(F)cc3)ccc2O1`, the cytotoxicity call is “active”. Next, `C[C@@H]1CCCCO[C@@H](CN(C)Cc2ccc(C(F)(F)F)cc2)[C@H](C)CN([C@H](C)CO)C(=O)c2cc(NS(=O)(=O)c3ccc(Cl)cc3)ccc2O1`: “active”. The entry for `O=C(Nc1ccc(C(=O)Nc2ccc(C(=O)Nc3ccc(S(=O)(=O)O)c4cc(S(=O)(=O)O)cc(S(=O)(=O)O)c34)cc2)cc1)Nc1ccc(C(=O)Nc2ccc(C(=O)Nc3ccc(S(=O)(=O)O)c4cc(S(=O)(=O)O)cc(S(=O)(=O)O)c34)cc2)cc1` is “inactive”; for `C[C@@H]1CN([C@H](C)CO)C(=O)Cc2cc(NS(=O)(=O)c3ccc(F)cc3)ccc2O[C@@H]1CN(C)Cc1ccc(Oc2ccccc2)cc1` it is “active”; for `COC(=O)C1=CO[C@@H](O[C@@H]2O[C@H](CO)[C@@H](O)[C@H](O)[C@H]2O)[C@@H]2[C@@](C)(O)[C@@H](OC(=O)/C=C/c3ccc(O)cc3)C[C@]12O` it is “inactive”.
